# Compound activity: PubChem, National Center for Advancing Translational Sciences (NCATS)
# TR SRC2 fluor cs = Total Fluorescence Counterscreen for Inhibitors of the Interaction of Thyroid Hormone Receptor and Steroid Receptor Coregulator 2; TRb/SRC2 Texas Red total fluorescence interference; Potency, µM (top dose mostly 106 µM), for the others: at the highest dose fluorescence change, negative = quenching; 280,000 tested, 0.29% active; AID 1479, 2009; active = well fitted curve in either direction with a large enough effect; inconclusive = small, poorly fitted or top-dose-only effect; note: potency is the fitted concentration of half-maximal effect; % is set by controls: 0 for no effect and ±100 for the full control effect
#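 Human TRβ ligand-binding domain (0.6 uM) and Texas Red SRC2 peptide (20 nM) in Tris buffer with 1 uM T3 and 5% DMSO were incubated with pinned compound for 5 hr at ambient temperature. Total fluorescence was computed as S + 2P (555/632 nm).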
# TCR act = Activators of T cell receptors: qHTS campaign | Potency, µM (top dose mostly 9.22 µM), inactives show top-dose activation of IL-2 secretion, actives largely listed as activators | primary human leukocytes, anti-CD3, IL-2 HTRF, 48 h | 330,000 tested, under 10 active; note: % of control where 0% means no effect
#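 HTRF read-out of IL-2 secretion: europium cryptate donor excited at 320nm, d2 acceptor emission at 665nm. Cells were primary human leukocytes incubated 48 hr with compounds and a-CD3 beads, supplying TCR signal only.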
# TRb SRC2 PPI = qHTS for Inhibitors of the Interaction of Thyroid Hormone Receptor and Steroid Receptor Coregulator 2 | Potency, µM (top dose mostly 106 µM), for the others: top-dose activity change, negative = inhibition, usual class: inhibitors | TRbeta-SRC2 peptide binding, fluorescence polarization; receptor liganded with 1 µM T3 | Thyroid hormone receptor beta (Homo sapiens), P10828 | 280,000 tested, 0.065% active;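 note: potency is the fitted concentration of half-maximal effect; plate controls were bound peptide for no effect and peptide without receptor for full effect; nearly all actives have a fitted effect of over 50% in size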
#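 TRb LBD 0.6 uM + Texas Red SRC2 peptide 20 nM, 1 uM T3, Tris buffer w/ 5% DMSO; compound pinned, 5 h RT; FP read ex 555/em 632; normalized to unbound and bound controls.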
# TSHR antagonist = Antagonists of the Thyroid Stimulating Hormone Receptor: HTS campaign; Thyrotropin receptor (Homo sapiens), P16473; TSHR-expressing cells, TSH-stimulated cAMP HTRF, 2 h; active compounds read low; activity change, negative = inhibition, % at 11.5 µM; 330,000 tested, 0.2% active; AID 504810, 2011;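 active = activity change below a set negative limit, meaning inhibition stronger than a set level, cut at about -70% in these data; inconclusive = activity change between two set negative limits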; note: % is set by controls: 0 for no effect and ±100 for the full control effect
# Target sequence (P16473 whole entry, looked up): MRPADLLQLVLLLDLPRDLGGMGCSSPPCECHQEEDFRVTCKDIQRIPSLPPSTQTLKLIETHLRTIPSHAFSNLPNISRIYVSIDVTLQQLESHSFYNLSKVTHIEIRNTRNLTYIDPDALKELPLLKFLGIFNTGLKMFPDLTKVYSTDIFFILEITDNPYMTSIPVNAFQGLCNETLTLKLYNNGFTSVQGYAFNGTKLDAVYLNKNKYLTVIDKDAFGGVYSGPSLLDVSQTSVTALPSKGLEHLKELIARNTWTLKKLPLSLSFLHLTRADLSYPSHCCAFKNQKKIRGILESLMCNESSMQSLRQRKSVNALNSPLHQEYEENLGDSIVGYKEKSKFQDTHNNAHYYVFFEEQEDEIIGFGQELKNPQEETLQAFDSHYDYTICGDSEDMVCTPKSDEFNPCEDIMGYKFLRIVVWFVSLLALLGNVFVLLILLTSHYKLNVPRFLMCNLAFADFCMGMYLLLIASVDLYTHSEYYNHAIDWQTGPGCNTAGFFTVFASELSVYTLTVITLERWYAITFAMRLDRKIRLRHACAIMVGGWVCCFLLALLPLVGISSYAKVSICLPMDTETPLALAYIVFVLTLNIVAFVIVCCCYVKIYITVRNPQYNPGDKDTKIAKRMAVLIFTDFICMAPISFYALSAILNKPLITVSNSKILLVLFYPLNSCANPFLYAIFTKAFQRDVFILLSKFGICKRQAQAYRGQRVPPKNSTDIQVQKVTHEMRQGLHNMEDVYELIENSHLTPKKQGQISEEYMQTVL
#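 TSHR-expressing cells were treated with compounds, then stimulated with TSH at EC80 (4nM final) for 2 hours at 37 deg C. Cellular cAMP was measured by HTRF competition between lysate cAMP and cAMP-d2 for a cryptate-labelled anti-cAMP antibody.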
# Coupling enz = qHTS Assay for Inhibitors of Fructose-1,6-bisphosphate Aldolase from Giardia Lamblia: Coupling assay counterscreen. 290,000 tested, 0.67% active. coupling enzyme system counterscreen, AmpLite Red fluorescence. activity change, negative = inhibition, % at 58.2 µM, hits read low. AID 2472, 2010; in the data active = activity change below about -30%; note: % is set by controls: 0 for no effect and ±100 for the full control effect
#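 Activity here indicates interference with the coupling reaction, not aldolase inhibition. Compounds at 57.5 uM final met coupling enzymes for 10 min at RT; substrate and AmpLite Red detection followed, with a 525/598 nm fluorescence read after 20 min.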
# NPSR antagonist = qHTS Assay for Antagonists of the Neuropeptide S Receptor: cAMP Signal Transduction | 220,000 tested, 1% active | Potency, µM (highest dose often 38.3 µM), without a hit: at the highest dose activity change, negative = inhibition, usual class: inhibitors | Q6W5P4 | CHO-NPSR cells, cAMP TR-FRET, antagonist mode | AID 1461, 2008; note: potency is the fitted concentration of half-maximal effect; % is set by controls: 0 for no effect and ±100 for the full control effect; nearly all actives have a fitted effect of over 50% in size
# Active calls of the source: *; ? = inconclusive; . = no result given; [ ] = dose if it differs, or a comment. Only some compounds are listed: those with a hit (about 1% of all), similar ones and a draw of the others. Unless noted, calls come from the whole dose curve; as a rule, active = well fitted curve in the direction sought with a large enough effect; inconclusive = small, poorly fitted or top-dose-only effect, or another doubt; inactive = no such curve, though single readings can be large; an effect the other way counts as inactive or inconclusive.
SMILES,TR SRC2 fluor cs,TCR act,TRb SRC2 PPI,TSHR antagonist,Coupling enz,NPSR antagonist
O=[N+]([O-])c1cc(/C=N\Nc2nc(-c3ccccc3)cs2)ccc1O,-14.3%,0.4%,-4.3%,-12.3,2.4,-49.0%
COc1ccccc1NC(=O)c1ccc2oc(=O)c(S(=O)(=O)c3ccccc3)cc2c1,-4.3%,.,-2.9%,.,.,.
CCOC(=O)c1ccc(CC(=O)c2ccc(O)c(O)c2O)o1,-0.4%,-0.3%,-4.6%,5.5,-48.4*,-5.4%
CCCN(Cc1ccc(N(CC)CC)cc1)CC1CC1,-3.7%,6.8%,-0.9%,-4.9,1.4,-3.5%[46.1 µM]
CCCCn1c(NC(C)=O)c(C#N)c2nc3ccccc3nc21,1.3%,-5.5%,-0.3%,?,-58.7*,11.2%[46.1 µM]
CCn1c(CSc2nnc3ccccn23)nc2cc(C(=O)O)ccc21,39.8µM*[fluorescent],-8.4%,7.94µM*,-1.5,-0.9,-4.7%[46.1 µM]
CN1CC=C2C(C#N)=C(N)C(C#N)(C#N)[C@H](c3ccoc3)[C@H]2C1,14.6%,1.3%,?,-7.4,-31.3*,-13.8%[46.1 µM]
O=C(Cn1cc(SCc2ccc(C(F)(F)F)cc2)c2ccccc21)N1CCCCC1,-0.7%,.,-4.8%,.,.,.
CCc1ccc(NC(=O)C2CCN(C(=O)N3CC(CC)Oc4ccccc43)CC2)cc1 (configuration not stated),-3.2%,.,0.1%,.,.,.
COc1cccc(Cn2c(C)c(CNCc3ccccc3Cl)c(C(=O)O)c2C)c1,-1.0%,.,-2.3%,.,.,.
CCCCCCOC(=O)C(C#N)c1nc2ccccc2nc1N1CCCCC1 (configuration not stated),-0.5%,-0.6%,-3.2%,29.8,1.4,10µM*
CC1=C(CC(=O)c2ccccc2)C(=O)c2ccccc2C1=O,-1.3%,-15.3%,0.4%,39.3,-35.6*,-2.6%[46.1 µM]
O=C(NC(=S)NC1CCS(=O)(=O)C1)c1ccccc1 (configuration not stated),.,2.6%,.,6.8,.,.
COc1ccc(-c2noc(N3CCC(C(=O)N4CCN(c5ccccc5F)CC4)CC3)n2)cc1,56.2µM*[quencher],.,?,.,.,.
Cc1cccc(Nc2ncnc3onc(-c4ccc(F)cc4)c23)c1C,.,-2.3%,.,1.8,0.2,.
CC(C)c1ccc(N2C=Nc3ccc(C(C)C)cc3C2)cc1,1.4%,-0.5%,-0.3%,-2.7,0.3,7.94µM*
Cc1ccc(NC(=O)CN2C(=O)COc3ccc(S(=O)(=O)NC4CCCC4)cc32)cc1N(C)C,0.0%,.,2.1%,.,.,.
CCOc1cccc(CN2CCN(c3cccc(C(F)(F)F)c3)CC2)c1O,-1.1%,-0.5%,3.9%,-5.0,1.2,10µM*
CC(C)CCNC(=O)c1ccc2c(c1)NC(=O)C(CS(=O)(=O)Cc1ccc(F)cc1)N2 (configuration not stated),-4.2%,.,-6.4%,.,.,.
CC1=C(n2nnc([N+](=O)[O-])n2)C(c2cccnc2)C(C#N)=C(N)O1 (configuration not stated),-3.9%,3.3%[46.1 µM],-0.1%,16.9,-67.5*,16.3%
O=C(Nc1ccc2cccnc2c1)c1ccc(Br)cc1,.,.,.,-13.8,-3.5,.
CCOC(=O)CSC1=C(C#N)C(c2ccccc2F)C(C(C)=O)=C(C)N1 (configuration not stated),-1.3%,4.2%,-7.3%,-2.5,0.7,-13.5%[46.1 µM]
O=C(C1=C(c2ccccc2)C(=O)c2ccccc2C1=O)c1ccccc1,4.3%,.,-2.3%,8.0,-62.2*,?
O=C(Nc1cccc(Cl)c1)OCCOC(=O)Nc1cccc(Cl)c1,.,-6.6%,.,.,.,.
Cc1[nH]c2ccc3c(ncn3CCC#N)c2c1C,-1.0%,4.6%,6.7%,-2.3,-36.5*,?
O=C(O)c1ccc2cccc(O)c2n1,1.0%,-14.2%,-1.6%,1.5,-16.4,-8.4%
CCOc1ccc2c(c1)NC(c1cccs1)=NC(c1ccc(F)cc1)=N2,0.7%,.,8.6%,.,.,.
CC(=O)Nc1ccc(S(=O)(=O)NCc2cccn2Cc2cccc(C)c2)cc1,0.0%,.,-9.1%,.,.,.
CCCCn1c(SCC(=O)NCCOC)nc2ccc(N3CCOCC3)cc2c1=O,-4.6%,3.8%,6.1%,11.8,-37.0*,-5.1%[46.1 µM]
